Bioassay records (PubChem BioAssay)
The list is not random: actives were taken first. Their share in the collection is about 2%.
A3A deaminase = human APOBEC3A DNA deaminase inhibition. hit rate 0.41% among 330,000. AID 493011. recombinant A3A, FAM/TAMRA ssDNA deamination fluorescence. inhibition, % at 20 µM;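 active = at least 40% inhibition at 20 µM here, with at most 30% in a related deaminase screen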;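 also: plate controls were A3A with DMSO for no effect and wells lacking A3A enzyme for full effect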
CTSL1 counter = blocks F. hepatica cathepsin L1 in PFM18AAP counter-screen; recombinant F. hepatica cathepsin L1, Z-Leu-Arg-MCA fluorescence; inhibition, % at 5.96 µM; hit rate 0.49% among 300,000; AID 1906;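 active = inhibition above the mean of all tested compounds plus 3 SD, set per screening campaign, cut at about 17% in these data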;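 also: 0% = plate median of test compound wells and 100% = 1 µM Z-Phe-Ala-diazomethylketone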
sPLA2-III inh = Inhibits HGIII-sPLA2 liposome hydrolysis, primary screen; hit rate 0.56% among 370,000; QFRET BODIPY PC-A2 liposome hydrolysis, fluorescence; AID 743126; inhibition, % at 12.2 µM; Q9NZ20;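 active = inhibition above mean plus 3 SD of compounds lying within the high and low control bounds, cut at about 19% in these data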;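 also: 0% = median of test compound wells and 100% = no enzyme DMSO wells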
Target sequence (Q9NZ20 whole entry, looked up): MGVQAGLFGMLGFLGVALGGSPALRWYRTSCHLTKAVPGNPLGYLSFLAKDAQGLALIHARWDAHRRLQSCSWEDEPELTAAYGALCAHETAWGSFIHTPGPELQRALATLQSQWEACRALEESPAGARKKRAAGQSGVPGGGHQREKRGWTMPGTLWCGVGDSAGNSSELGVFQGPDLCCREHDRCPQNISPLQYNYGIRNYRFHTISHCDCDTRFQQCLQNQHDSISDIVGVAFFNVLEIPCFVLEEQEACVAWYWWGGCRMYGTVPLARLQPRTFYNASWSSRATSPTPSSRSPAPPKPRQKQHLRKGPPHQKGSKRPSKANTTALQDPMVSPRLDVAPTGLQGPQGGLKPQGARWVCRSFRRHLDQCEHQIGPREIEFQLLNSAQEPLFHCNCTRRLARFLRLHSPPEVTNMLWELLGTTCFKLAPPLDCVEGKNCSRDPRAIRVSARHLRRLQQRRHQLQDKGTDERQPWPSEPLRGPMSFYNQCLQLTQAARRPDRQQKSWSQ
A3G deaminase = APOBEC3G (human) deaminase inhibition | Q9HC16 | recombinant A3G, ssDNA deamination FAM/TAMRA fluorescence | hit rate 0.28% among 330,000 | inhibition, % at 20 µM;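 active = inhibition of at least 40% at 20 µM, with no more than 30% in the related APOBEC3A deaminase screen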;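 also: plate controls were DMSO wells with A3G for no effect and wells lacking A3G enzyme for full effect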
NALP1 yeast inh = inhibitors of NALP1 inflammasome in yeast; S. cerevisiae NALP1/ASC/caspase-1 growth, X-gal OD620, 72 h; inhibition, % at 10 µM; hit rate 0.61% among 280,000; AID 2071; in the data active = inhibition mostly above about 24%, no sharp cut-off; inactive = mostly below about 32%
An asterisk follows results filed as active; . = not tested or not shown.

SMILES	A3A deaminase	CTSL1 counter	sPLA2-III inh	A3G deaminase	NALP1 yeast inh
COc1cc2[nH]c3ccccc3c2cc1C	-4	0	9	-7	22*
COc1ccc(C(=O)OCCCN(C)C2CN(Cc3cn(Cc4ccccc4Cl)nn3)S(=O)(=O)C2)cc1OC (stereo not given)	.	.	-1	.	.
COc1ccc2[nH]c3c(C)c4ccncc4c(C)c3c2c1	6	-2	-36	0	55*
CCCCOCCCNC(=O)C[C@@H]1C(=O)N2CCCC3=C2[C@@]1(C(=O)OC)CCCC3	.	.	3	.	.
Cc1cc(O)c(C(C)C)cc1N=Nc1ccccc1C(=O)O	5	5	-5	-2	38*
CC(C)Nc1nc(C#N)nc(NC(C)C)n1	-1	57*	11	-6	8
CCc1ccc(/C=N\NC(=O)c2ccc(Br)o2)s1	-2	1	3	-5	17
O=C1C2C3C=CC(C3)C2C(=O)N1CNc1ccc(O)cc1 (stereo not given)	1	71*	.	4	24
Clc1ccc(-c2csc(N3CCOCC3)n2)cc1	3	.	6	-4	-8
O=C1NCCN/C1=C\C(=O)c1ccc(F)cc1	-5	-4	-2	-3	26
Cc1nc(NC2=NCN(Cc3ccccc3)CN2)nc2ccccc12	.	.	.	.	32*
CCOc1cc(N2CCOCC2)c(OCC)cc1NC(=O)COC(=O)c1cccc2ccccc12	-1	30*	4	-4	18
O=C1Nc2ccccc2C12OCC1(CO2)COC2(OC1)C(=O)Nc1ccccc12 (stereo not given)	0	28*	-29	-2	28
Cc1nnc(N/N=C/c2ccccc2O)n1N	4	20*	-4	0	-3
CCCCCCCCN1C(=O)N2Cc3cc(OC)ccc3C2CS1(=O)=O (stereo not given)	.	.	4	.	.
COc1ccc(-c2n[nH]c3c2CN(C(=O)c2ccc(OC)c(OC)c2)CC3)cc1	-5	34*	-10	-3	-18
O=C(NCCc1ccccc1F)c1ccc2c(c1)ncn2C1CCCCC1	.	.	6	.	.
O=C(Nc1ccccc1Oc1ccccc1)NC1CCCCN(Cc2ccc(Cl)cc2)C1=O (stereo not given)	.	.	-1	.	.
CN(C)c1nc(C#N)nc(N(C)C)n1	1	26*	5	-4	32
O=c1c2c(n3nnnc3n1Cc1ccc(Cl)cc1)-c1ccccc1CC21CCCC1	.	.	0	.	.
CC(NCCC(c1ccccc1)c1ccccc1)c1ccccc1 (stereo not given)	-3	-1	4	-7	54*
CCn1cc(C(=O)NCCc2ccccc2)c(=O)c2cc(S(=O)(=O)N3CCCC3)ccc21	3	17*	-8	11	1
CNC(=O)Nc1cccc2cccnc12	2	-3	0	-2	44*
COC(=O)[C@H](C)N(Cc1cn(Cc2ccccc2)nn1)S(=O)(=O)c1ccccc1Br	.	.	0	.	.
Cc1ccc(-c2ccc3c(c2)O[C@H](CN(C)C(=O)Nc2ccc(C(F)(F)F)cc2)[C@H](C)CN([C@H](C)CO)S3(=O)=O)cc1	.	.	-23	.	.
SMILES	A3A deaminase	CTSL1 counter	sPLA2-III inh	A3G deaminase	NALP1 yeast inh
Cc1nc2ccccc2n1/N=C/c1ccc([N+](=O)[O-])s1	-1	3	8	-4	38
CCOC(=O)CNC(=O)CSc1nc(C)cc(C)c1C#N	1	-3	2	0	37*
CCOC(=O)C1CCCN(C2CC(=O)N(c3cccc(C(F)(F)F)c3)C2=O)C1 (stereo not given)	-1	0	1	-3	59*
Brc1ccc(-c2csc(/N=C/N3CCCC3)n2)cc1	-2	1	-3	-4	9
Cc1occc1-c1nnc(SCC(=O)Nc2ccncc2)n1-c1ccccc1	.	.	-1	.	.
CC(=O)c1ccccc1NS(=O)(=O)c1cccc2nonc12	1	-6	-4	2	7
CCOc1ccc(Oc2c(C)oc3cc(O)ccc3c2=O)cc1	2	-3	-18	0	25*
Cc1ccc(/C=N/n2cc(-c3ccccc3)[nH]c2=S)s1	-5	3	13	-4	25*
COc1ccc(Cn2cc(CN3CC=CS3(=O)=O)nn2)cc1	.	.	7	.	.
O=C(CSc1nnc(SCc2cccc3ccccc23)s1)c1ccc(F)cc1	.	.	-21	.	.
Cc1ccc(NC(=O)c2cnn(-c3ccccc3)c2C)cc1	-4	-2	-7	-5	4
COc1cccc(OC)c1NC(=O)OCCN1CCCC12CCC(c1ccccc1)CC2 (stereo not given)	.	.	-7	.	.
Cc1oc2cc(O)ccc2c(=O)c1Oc1ccccc1	-1	2	5	-2	5
FC(F)(F)c1ccc2c(c1)NCC1CCCN21 (stereo not given)	-7	22*	9	-13	3
O/N=C/c1ccc(-c2ccccc2OC(F)(F)F)o1	2	2	-25	-3	36*
O=C(CCS(=O)(=O)c1ccc(Cl)cc1)N1CCN(c2ccccc2F)CC1	-2	0	3	-5	28*
CCOC(=O)NC[C@@]1(C(=O)OC)CC(=O)N(Cc2ccc(Cl)cc2)[C@@H]1c1ccc(OC)cc1	.	.	-6	.	.
Cc1nnc(SCC(=O)O)o1	1	2	5	-2	26*
CCOc1ccccc1NC(=O)CSc1ccccc1	0	3	-2	-9	27*
CCCCN1CCN(C(=O)Cn2c(=O)c3ccccc3n(CC)c2=O)CC1	.	.	2	.	.
N#Cc1ccc(NC(=O)Nc2ccc(Cl)cc2)cc1	1	3	-18	0	71*
Cc1ccc(C2CC(c3cccs3)=NN2C(=O)CCl)cc1 (stereo not given)	-3	52*	-1	-8	-12
C=CCN(CC=C)S(=O)(=O)c1ccc(NC(=S)NC(=O)/C=C/c2ccccc2)cc1	-7	2	0	-6	27*
Cc1cc(NC(=O)COc2ccccc2)n(-c2ccccc2)n1	-4	0	2	-7	14
COC(=O)c1c(NC(=O)c2ccc([N+](=O)[O-])o2)sc2c1CCN(C(C)C)C2	17	26*	0	9	6
Clc1ccc(CONc2ncnc3nonc23)c(Cl)c1	3	18*	-19	8	0
O=C1C2CC=C(Cl)CC2C(=O)N1CCCCCCN1C(=O)C2CC=C(Cl)CC2C1=O (stereo not given)	5	42*	-22	1	6
Clc1ccc(-c2nc(CSc3ccccn3)cs2)cc1	.	.	-3	.	.
